Assay results published in PubChem BioAssay AID1159580 (chemical genetic matrix, 2015).
“And” between values parts separate entries of the source, which are not always exact repeats. Identical values can stand only once. About 2,000 (36%) of roughly 5,500 compounds were called active. About 18% were inconclusive and are not listed. Cut-off read from the data, not from the text of the source: active = normalized growth mostly below about 0.91 (no sharp cut-off); inconclusive = no clear call, values can overlap the other calls; inactive = mostly above about 0.92. The list shows a part of the results.

Test: chemical genetic growth profiling, strain panel (AID 1159580);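 note: tested at 20 µM; growth read once vehicle control cultures reached saturation at 30 °C; 1 = growth at the plate median or of vehicle wells; lower values mean less growth of the strain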
Conditions: S. cerevisiae deletion strains, growth OD
[1] = locus YAL013W, strain DEP1, stronger effect = lower value
[2] = locus YBR229C, strain ROT2, stronger effect = lower value
[3] = locus YDL101C, strain DUN1, stronger effect = lower value
[4] = locus YDR150W, strain NUM1, stronger effect = lower value
[5] = locus YEL061C, strain CIN8, stronger effect = lower value
[6] = locus YGR078C, strain PAC10, stronger effect = lower value
[7] = locus YHR030C, strain SLT2, stronger effect = lower value
[8] = locus YHR087W, strain rtc3, stronger effect = lower value
[9] = locus YJR043C, strain POL32, stronger effect = lower value
[10] = locus YJR075W, strain HOC1, stronger effect = lower value
[11] = locus YLR039C, strain RIC1, stronger effect = lower value
[12] = locus YLR058C, strain SHM2 (second series), stronger effect = lower value
[13] = locus YLR085C, strain ARP6, stronger effect = lower value
[14] = locus YLR262C, strain YPT6, stronger effect = lower value
[15] = locus YML094W, strain GIM5, stronger effect = lower value
[16] = locus YMR219W, strain ESC1, stronger effect = lower value
[17] = locus YMR263W, strain SAP30, stronger effect = lower value
[18] = locus YNL153C, strain GIM3, stronger effect = lower value
[19] = locus YNL298W, strain CLA4 (second series), stronger effect = lower value
[20] = locus YNL322C, strain KRE1, stronger effect = lower value
[21] = locus YNR030W, strain Alg12, stronger effect = lower value
[22] = locus YOL006C, strain TOP1, stronger effect = lower value
[23] = locus YPL055C, strain LGE1, stronger effect = lower value
[24] = locus YPL241C, strain CIN2, stronger effect = lower value
[25] = locus YPR135W, strain CTF4, stronger effect = lower value
[26] = locus YKL190W, strain CNB1, stronger effect = lower value
[27] = locus YMR307W, strain GAS1, stronger effect = lower value

Measured: normalized growth

CCOC(=O)CCC(C#N)(c1ccc(Cl)cc1)N1CCOCC1 (centres undefined)
inactive: [1] 0.99 | [2] 0.997 | [3] 1.04 | [4] 1.05 | [5] 1 | [6] 1.01 | [7] 0.979 | [8] 0.978 | [9] 1.02 | [10] 1.01 | [11] 1.11 | [12] 0.982 | [13] 0.962 | [14] 1.01 | [15] 0.99 | [16] 0.983 | [17] 1.02 | [18] 0.993 | [19] 0.996 | [20] 0.988 | [21] 0.985 | [22] 0.904 | [23] 0.943 | [24] 0.992 | [25] 1.01

CCOC(=O)c1ccc(N2CCOCC2)c(N=Cc2cc(Cl)ccc2O)c1
active: [2] 0.901 | locus YDL134C, strain PPH21, stronger effect = lower value 0.781 | [5] 0.757 | [6] 0.892 | [7] 0.266 | [10] 0.855 | [26] 0.678 | [11] 0.434 | [13] 0.508 | [14] 0.38 | [15] 0.822 | [27] 0.41 | [19] 0.754 | [21] 0.885 | [22] 0.323 | [25] 0.516
inactive: [1] 0.94 | [3] 0.928 | [4] 0.91 | [8] 0.915 | [9] 0.946 | [12] 0.96 | [16] 0.947 | [17] 0.917 | [18] 0.951 | [20] 0.99 | [23] 0.884 | [24] 0.908

COc1cc2c(cc1OC)C(C)NCC2 (centres undefined)
inactive: [1] 0.996 | locus YAL021C, strain ccr4, stronger effect = lower value 0.967 | locus YAL026C, strain drs2, stronger effect = lower value 0.959 | locus YAL030W, strain snc1, stronger effect = lower value 0.985 | locus YBL061C, strain skt5, stronger effect = lower value 0.97 | locus YBR009C, strain hhf1, stronger effect = lower value 0.965 | locus YBR021W, strain FUR4, stronger effect = lower value 0.995 | locus YBR023C, strain chs3, stronger effect = lower value 0.957 | locus YBR171W, strain sec66, stronger effect = lower value 0.958 | [2] 0.995 | locus YBR231C, strain swc5, stronger effect = lower value 0.982 | locus YBR279W, strain paf1, stronger effect = lower value 0.989 | locus YCL011C, strain gbp2, stronger effect = lower value 0.979 | locus YCL016C, strain dcc1, stronger effect = lower value 1 | locus YCL029C, strain bik1, stronger effect = lower value 0.979 | locus YCL069W, strain vba3, stronger effect = lower value 0.962 | locus YCR088W, strain abp1, stronger effect = lower value 0.982 | locus YDL005C, strain med2, stronger effect = lower value 0.976 | locus YDL035C, strain GPR1, stronger effect = lower value 1 | locus YDL040C, strain nat1, stronger effect = lower value 0.984 | locus YDL074C, strain BRE1, stronger effect = lower value 1 | [3] 0.996 | locus YDL185W, strain tfp1, stronger effect = lower value 0.986 | locus YDL192W, strain arf1, stronger effect = lower value 0.98 | locus YDR001C, strain nth1, stronger effect = lower value 0.988 | locus YDR069C, strain doa4, stronger effect = lower value 0.921 | locus YDR101C, strain arx1, stronger effect = lower value 0.979 | locus YDR137W, strain rgp1, stronger effect = lower value 0.977 | [4] 1.01 | locus YDR159W, strain sac3, stronger effect = lower value 0.927 | locus YDR162C, strain NBP2, stronger effect = lower value 1.02 | locus YDR195W, strain ref2 0.963 | locus YDR297W, strain sur2, stronger effect = lower value 1 | locus YDR318W, strain mcm21, stronger effect = lower value 0.986 | locus YDR334W, strain swr1, stronger effect = lower value 0.951 | locus YDR335W, strain msn5, stronger effect = lower value 0.971 | locus YDR388W, stronger effect = lower value 0.978 | locus YDR392W, strain spt3, stronger effect = lower value 0.992 | locus YDR502C, strain sam2, stronger effect = lower value 0.981 | locus YEL003W, strain gim4, stronger effect = lower value 0.976 | locus YEL037C, strain rad23, stronger effect = lower value 0.968 | locus YEL061C, strain CIN8 (second series), stronger effect = lower value 0.966 | [5] 0.995 | locus YER015W, strain faa2, stronger effect = lower value 0.976 | locus YER016W, strain bim1, stronger effect = lower value 0.983 | locus YER110C, stronger effect = lower value 0.963 | locus YER111C, strain swi4, stronger effect = lower value 0.959 | locus YER155C, strain BEM2 (second series), stronger effect = lower value 0.985 | locus YER155C, strain BEM2, stronger effect = lower value 0.99 | locus YER167W, strain BCK2, stronger effect = lower value 0.994 | locus YFR010W, strain ubp6, stronger effect = lower value 0.945 | locus YGL078C, strain dbp3, stronger effect = lower value 0.982 | locus YGL086W, strain mad1, stronger effect = lower value 0.982 | locus YGL167C, strain pmr1, stronger effect = lower value 0.969 | locus YGL173C, strain kem1, stronger effect = lower value 0.97 | locus YGL227W, strain vid30, stronger effect = lower value 0.985 | locus YGL240W, strain doc1, stronger effect = lower value 0.986 | locus YGL248W, strain PDE1, stronger effect = lower value 1 | locus YGL253W, strain hxk2, stronger effect = lower value 0.961 | [6] 1.02 | locus YGR135W, strain pre9, stronger effect = lower value 0.959 | locus YGR252W, strain gcn5, stronger effect = lower value 0.996 | locus YHR013C, strain ard1, stronger effect = lower value 0.961 | locus YHR027C, strain rpn1, stronger effect = lower value 0.976 | [7] 0.993 and 1.04 | locus YHR079C, strain IRE1 (second series), stronger effect = lower value 0.979 | locus YHR079C, strain IRE1, stronger effect = lower value 1.03 | locus YHR094C, strain hxt1, stronger effect = lower value 0.985 | locus YHR129C, strain ARP1, stronger effect = lower value 1 | locus YHR142W, strain chs7, stronger effect = lower value 0.988 | locus YHR200W, strain rpn10, stronger effect = lower value 0.98 | locus YIL066C, strain RNR3, stronger effect = lower value 1.02 | locus YIL073C, strain SPO22, stronger effect = lower value 1.02 | locus YIL125W, strain kgd1, stronger effect = lower value 0.981 | locus YIR030C, strain dcg1, stronger effect = lower value 0.976 | locus YJL092W, strain hpr5, stronger effect = lower value 0.936 | locus YJL095W, strain BCK1 (second series), stronger effect = lower value 0.969 | locus YJL095W, strain BCK1, stronger effect = lower value 1.02 and 0.99 | locus YJL115W, strain asf1, stronger effect = lower value 0.951 | locus YJL129C, strain trk1, stronger effect = lower value 0.948 | locus YJL134W, strain LCB3, stronger effect = lower value 0.988 | locus YJL154C, strain vps35, stronger effect = lower value 0.974 | locus YJL164C, strain tpk1, stronger effect = lower value 1.01 | locus YJL166W, strain qcr8, stronger effect = lower value 0.977 | locus YJL168C, strain set2, stronger effect = lower value 0.978 | locus YJL187C, strain SWE1 (second series), stronger effect = lower value 1.01 | locus YJL187C, strain SWE1, stronger effect = lower value 0.961 | [9] 1.02 | locus YJR066W, strain TOR1, stronger effect = lower value 0.966 | [10] 1.02 | locus YKL009W, strain mrt4, stronger effect = lower value 0.984 | locus YKL068W, stronger effect = lower value 0.98 | locus YKL085W, strain MDH1 (second series), stronger effect = lower value 1.01 | locus YKL085W, strain MDH1, stronger effect = lower value 1.01 | locus YKL160W, strain elf1, stronger effect = lower value 1.01 | [26] 1 | locus YKR001C, strain vps1, stronger effect = lower value 0.982 | locus YKR026C, strain gcn3, stronger effect = lower value 0.974 | locus YKR091W, strain srl3, stronger effect = lower value 0.987 | locus YLL001W, strain dnm1, stronger effect = lower value 0.977 | locus YLL026W, stronger effect = lower value 0.986 | locus YLL041C, strain sdh2, stronger effect = lower value 0.963 | locus YLR027C, strain aat2, stronger effect = lower value 0.966 | [11] 1.02 | locus YLR058C, strain SHM2, stronger effect = lower value 0.996 | locus YLR102C, strain apc9, stronger effect = lower value 0.991 | locus YLR113W, strain HOG1, stronger effect = lower value 1.01 | locus YLR221C, strain rsa3, stronger effect = lower value 0.989 | locus YLR258W, strain gsy2, stronger effect = lower value 0.978 | locus YLR262C, strain YPT6 (second series), stronger effect = lower value 0.964 | [14] 1.05 | locus YLR268W, strain sec22, stronger effect = lower value 0.987 | locus YLR320W, strain mms22, stronger effect = lower value 0.997 | locus YLR330W, strain CHS5, stronger effect = lower value 0.991 | locus YLR342W, strain FKS1 (second series), stronger effect = lower value 0.999 | locus YLR342W, strain FKS1, stronger effect = lower value 0.982 | locus YLR357W, strain rsc2, stronger effect = lower value 0.94 | locus YLR370C, strain arc18, stronger effect = lower value 0.955 | locus YLR371W, strain rom2, stronger effect = lower value 0.98 | locus YLR384C, strain iki3, stronger effect = lower value 0.996 | locus YLR418C, strain cdc73, stronger effect = lower value 0.98 | locus YML016C, strain PPZ1, stronger effect = lower value 0.988 | locus YML032C, strain rad52, stronger effect = lower value 0.978 | locus YML120C, strain ndi1, stronger effect = lower value 0.989 | locus YML124C, strain tub3, stronger effect = lower value 0.986 | locus YMR058W, strain fet3, stronger effect = lower value 0.972 | locus YMR078C, strain ctf18, stronger effect = lower value 0.981 | locus YMR125W, strain sto1, stronger effect = lower value 0.933 | locus YMR129W, stronger effect = lower value 0.985 | locus YMR205C, strain PFK2, stronger effect = lower value 0.989 | locus YMR223W, strain ubp8, stronger effect = lower value 0.977 | locus YMR231W, strain pep5, stronger effect = lower value 0.964 | [27] 1.03 | locus YNL067W, strain RPL9B, stronger effect = lower value 1.02 | locus YNL071W, strain lat1, stronger effect = lower value 0.981 | locus YNL128W, strain TEP1, stronger effect = lower value 0.998 | [18] 1.02 | locus YNL183C, strain NPR1, stronger effect = lower value 0.974 | locus YNL209W, strain ssb2, stronger effect = lower value 0.976 | locus YNL233W, strain BNI4, stronger effect = lower value 1.02 | locus YNL248C, strain rpa49, stronger effect = lower value 0.955 | locus YNL250W, strain rad50, stronger effect = lower value 0.972 | locus YNL271C, strain bni1, stronger effect = lower value 0.985 | locus YNL298W, strain CLA4, stronger effect = lower value 0.972 | locus YNL307C, strain MCK1, stronger effect = lower value 0.978 | locus YNL322C, strain KRE1 (second series), stronger effect = lower value 0.95 | locus YNR049C, strain mso1, stronger effect = lower value 0.952 | locus YNR052C, strain pop2, stronger effect = lower value 0.974 | locus YOL012C, strain htz1 0.939 | locus YOL147C, strain pex11, stronger effect = lower value 0.989 | locus YOR001W, strain rrp6, stronger effect = lower value 0.951 | locus YOR061W, strain CKA2, stronger effect = lower value 0.992 | locus YOR069W, strain VPS5, stronger effect = lower value 0.987 | locus YOR070C, strain gyp1, stronger effect = lower value 0.986 | locus YOR080W, strain dia2, stronger effect = lower value 0.982 | locus YOR083W, strain WHI5, stronger effect = lower value 1.02 | locus YOR106W, strain vam3, stronger effect = lower value 0.998 | locus YOR136W, strain idh2, stronger effect = lower value 0.976 | locus YOR144C, strain elg1, stronger effect = lower value 0.985 | locus YOR184W, strain ser1, stronger effect = lower value 0.998 | locus YOR231W, strain MKK1, stronger effect = lower value 1.02 | locus YOR265W, strain rbl2, stronger effect = lower value 0.977 | locus YOR270C, strain vph1, stronger effect = lower value 0.949 | locus YOR290C, strain snf2, stronger effect = lower value 0.997 | locus YOR316C, strain cot1, stronger effect = lower value 0.99 | locus YPL051W, strain arl3, stronger effect = lower value 0.972 | locus YPL078C, strain atp4, stronger effect = lower value 1 | locus YPL106C, strain sse1, stronger effect = lower value 0.957 | locus YPL240C, strain hsp82, stronger effect = lower value 0.964 | [24] 1 | locus YPL256C, strain CLN2, stronger effect = lower value 1.03 | locus YPR119W, strain clb2, stronger effect = lower value 0.97 | locus YPR141C, strain kar3, stronger effect = lower value 0.987 | locus YPR163C, strain tif3, stronger effect = lower value 0.994 | locus YPR167C, strain met16, stronger effect = lower value 0.964 | strain wtn01, stronger effect = lower value 0.96
